# Experimental data from PubChem BioAssay AID1159580 (chemical genetic matrix, 2015).
# Several values for one entry are separate records, joined by “and”; a condition that tells them apart may be missing. Equal values may be shown once. Hit rate of the full screen: of about 5,500 compounds, about 2,000 (36%) were called active. Roughly 18% stayed inconclusive and do not appear here. Rule as the data show it: active = normalized growth mostly below about 0.91 (no sharp cut-off); inconclusive = no clear call, values can overlap the other calls; inactive = mostly above about 0.92. The list shows a part of the results.
# Test: chemical genetic growth profiling, strain panel (AID 1159580);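 also: tested at 20 µM; growth read once vehicle control cultures reached saturation at 30 °C; 1 = growth at the plate median or of vehicle wells; lower values mean less growth of the strain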
# Conditions: S. cerevisiae deletion strains, growth OD
compound,measurement,setting,value
C=C[C@@](C)(O)CCC1C(=C)CCC2[C@@](C)(CO)CCC[C@]12C (stereo partly drawn),normalized growth,"locus YAL021C, strain ccr4, stronger effect = lower value",0.994 (inactive)
same,normalized growth,"locus YAL026C, strain drs2, stronger effect = lower value",0.972 (inactive)
same,normalized growth,"locus YAL030W, strain snc1, stronger effect = lower value",1.07 (inactive)
same,normalized growth,"locus YBL061C, strain skt5, stronger effect = lower value",1.06 (inactive)
same,normalized growth,"locus YBR009C, strain hhf1, stronger effect = lower value",0.925 (inactive)
same,normalized growth,"locus YBR021W, strain FUR4, stronger effect = lower value",0.772 (active)
same,normalized growth,"locus YBR023C, strain chs3, stronger effect = lower value",1.02 (inactive)
same,normalized growth,"locus YBR171W, strain sec66, stronger effect = lower value",1.08 (inactive)
same,normalized growth,"locus YBR229C, strain ROT2, stronger effect = lower value",1.06 (inactive)
same,normalized growth,"locus YBR231C, strain swc5, stronger effect = lower value",1.12 [resistant] (active)
same,normalized growth,"locus YBR279W, strain paf1, stronger effect = lower value",0.997 (inactive)
same,normalized growth,"locus YCL011C, strain gbp2, stronger effect = lower value",1.02 (inactive)
same,normalized growth,"locus YCL016C, strain dcc1, stronger effect = lower value",0.974 (inactive)
same,normalized growth,"locus YCL029C, strain bik1, stronger effect = lower value",0.972 (inactive)
same,normalized growth,"locus YCL061C, strain MRC1, stronger effect = lower value",0.963 (inactive)
same,normalized growth,"locus YCL069W, strain vba3, stronger effect = lower value",1.03 (inactive)
same,normalized growth,"locus YCR088W, strain abp1, stronger effect = lower value",1.06 (inactive)
same,normalized growth,"locus YDL005C, strain med2, stronger effect = lower value",1.05 (inactive)
same,normalized growth,"locus YDL035C, strain GPR1, stronger effect = lower value",0.794 (active)
same,normalized growth,"locus YDL040C, strain nat1, stronger effect = lower value",1.08 [resistant] (active)
same,normalized growth,"locus YDL074C, strain BRE1, stronger effect = lower value",0.982 (inactive)
same,normalized growth,"locus YDL101C, strain DUN1, stronger effect = lower value",1.05 (inactive)
same,normalized growth,"locus YDL134C, strain PPH21, stronger effect = lower value",0.979 (inactive)
same,normalized growth,"locus YDL185W, strain tfp1, stronger effect = lower value",1.02 (inactive)
same,normalized growth,"locus YDL192W, strain arf1, stronger effect = lower value",0.989 (inactive)
same,normalized growth,"locus YDR001C, strain nth1, stronger effect = lower value",1.08 [resistant] (active)
same,normalized growth,"locus YDR069C, strain doa4, stronger effect = lower value",1.05 (inactive)
same,normalized growth,"locus YDR101C, strain arx1, stronger effect = lower value",0.915 (active)
same,normalized growth,"locus YDR137W, strain rgp1, stronger effect = lower value",0.758 (active)
same,normalized growth,"locus YDR150W, strain NUM1, stronger effect = lower value",1.09 (inactive)
same,normalized growth,"locus YDR159W, strain sac3, stronger effect = lower value",0.997 (inactive)
same,normalized growth,"locus YDR162C, strain NBP2, stronger effect = lower value",0.84 (inactive)
same,normalized growth,"locus YDR195W, strain ref2",1.25 [resistant] (active)
same,normalized growth,"locus YDR297W, strain sur2, stronger effect = lower value",1.04 (inactive)
same,normalized growth,"locus YDR318W, strain mcm21, stronger effect = lower value",0.99 (inactive)
same,normalized growth,"locus YDR334W, strain swr1, stronger effect = lower value",1.1 [resistant] (active)
same,normalized growth,"locus YDR335W, strain msn5, stronger effect = lower value",0.982 (inactive)
same,normalized growth,"locus YDR388W, stronger effect = lower value",1.02 (inactive)
same,normalized growth,"locus YDR392W, strain spt3, stronger effect = lower value",0.833 (inactive)
same,normalized growth,"locus YDR502C, strain sam2, stronger effect = lower value",0.985 (inactive)
same,normalized growth,"locus YEL003W, strain gim4, stronger effect = lower value",0.948 (inactive)
same,normalized growth,"locus YEL037C, strain rad23, stronger effect = lower value",1.05 (inactive)
same,normalized growth,"locus YEL061C, strain CIN8 (second series), stronger effect = lower value",1.07 (inactive)
same,normalized growth,"locus YEL061C, strain CIN8, stronger effect = lower value",1.07 (inactive)
same,normalized growth,"locus YER015W, strain faa2, stronger effect = lower value",1 (inactive)
same,normalized growth,"locus YER016W, strain bim1, stronger effect = lower value",1.05 (inactive)
same,normalized growth,"locus YER110C, stronger effect = lower value",1.06 (inactive)
same,normalized growth,"locus YER111C, strain swi4, stronger effect = lower value",1.07 (inactive)
same,normalized growth,"locus YER155C, strain BEM2 (second series), stronger effect = lower value",1.22 [resistant] (active)
same,normalized growth,"locus YER155C, strain BEM2, stronger effect = lower value",1.09 [resistant] (active)
same,normalized growth,"locus YER167W, strain BCK2, stronger effect = lower value",1.01 (inactive)
same,normalized growth,"locus YFR010W, strain ubp6, stronger effect = lower value",1.07 (inactive)
same,normalized growth,"locus YGL078C, strain dbp3, stronger effect = lower value",0.871 (active)
same,normalized growth,"locus YGL086W, strain mad1, stronger effect = lower value",1 (inactive)
same,normalized growth,"locus YGL167C, strain pmr1, stronger effect = lower value",1.06 (inactive)
same,normalized growth,"locus YGL173C, strain kem1, stronger effect = lower value",0.913 (inactive)
same,normalized growth,"locus YGL227W, strain vid30, stronger effect = lower value",1.06 (inactive)
same,normalized growth,"locus YGL240W, strain doc1, stronger effect = lower value",0.974 (inactive)
same,normalized growth,"locus YGL248W, strain PDE1, stronger effect = lower value",0.982 (inactive)
same,normalized growth,"locus YGL253W, strain hxk2, stronger effect = lower value",1.02 (inactive)
same,normalized growth,"locus YGR078C, strain PAC10, stronger effect = lower value",1.02 (inactive)
same,normalized growth,"locus YGR135W, strain pre9, stronger effect = lower value",0.992 (inactive)
same,normalized growth,"locus YGR252W, strain gcn5, stronger effect = lower value",0.92 (inactive)
same,normalized growth,"locus YHR013C, strain ard1, stronger effect = lower value",1.11 (inactive)
same,normalized growth,"locus YHR027C, strain rpn1, stronger effect = lower value",1.02 (inactive)
same,normalized growth,"locus YHR030C, strain SLT2, stronger effect = lower value",1.09 [resistant] (active) and 0.872 (inactive)
same,normalized growth,"locus YHR079C, strain IRE1 (second series), stronger effect = lower value",1.05 (inactive)
same,normalized growth,"locus YHR079C, strain IRE1, stronger effect = lower value",0.862 (inactive)
same,normalized growth,"locus YHR094C, strain hxt1, stronger effect = lower value",1.04 (inactive)
same,normalized growth,"locus YHR129C, strain ARP1, stronger effect = lower value",1.05 (inactive)
same,normalized growth,"locus YHR142W, strain chs7, stronger effect = lower value",1.01 (inactive)
same,normalized growth,"locus YHR200W, strain rpn10, stronger effect = lower value",1.02 (inactive)
same,normalized growth,"locus YIL066C, strain RNR3, stronger effect = lower value",0.996 (inactive)
same,normalized growth,"locus YIL073C, strain SPO22, stronger effect = lower value",1.01 (inactive)
same,normalized growth,"locus YIL125W, strain kgd1, stronger effect = lower value",0.973 (inactive)
same,normalized growth,"locus YIR030C, strain dcg1, stronger effect = lower value",1.05 (inactive)
same,normalized growth,"locus YJL092W, strain hpr5, stronger effect = lower value",1.02 (inactive)
same,normalized growth,"locus YJL095W, strain BCK1 (second series), stronger effect = lower value",1.07 (inactive)
same,normalized growth,"locus YJL095W, strain BCK1, stronger effect = lower value",1.02 (inactive) and 0.886 (inactive)
same,normalized growth,"locus YJL115W, strain asf1, stronger effect = lower value",1.07 (inactive)
same,normalized growth,"locus YJL129C, strain trk1, stronger effect = lower value",1.02 (inactive)
same,normalized growth,"locus YJL134W, strain LCB3, stronger effect = lower value",1.07 (inactive)
same,normalized growth,"locus YJL154C, strain vps35, stronger effect = lower value",1.09 [resistant] (active)
same,normalized growth,"locus YJL164C, strain tpk1, stronger effect = lower value",0.963 (inactive)
same,normalized growth,"locus YJL166W, strain qcr8, stronger effect = lower value",0.968 (inactive)
same,normalized growth,"locus YJL168C, strain set2, stronger effect = lower value",1.07 (inactive)
same,normalized growth,"locus YJL187C, strain SWE1 (second series), stronger effect = lower value",0.995 (inactive)
same,normalized growth,"locus YJL187C, strain SWE1, stronger effect = lower value",1.01 (inactive)
